Values without a mark were called inactive. Results filed as inconclusive are left out. Where a call stands in place of a potency, no number is given. Calls of active or inactive are those of the source. Unless noted, the call rests on the fitted dose curve; in most records, active means well fitted activation curve with a large enough effect in the main read-out, with a control signal flat (not every such curve was filed as active); inconclusive means small, poorly fitted or top-dose-only effect, or effect the other way, or a change in a side signal; inactive means flat fitted curve, though single readings scatter.
Tests used:
[1] = biological target: Cytochrome P450 1A2 (Homo sapiens) (UniProt P05177); test: p450-cyp1a2 (AID 410; calls by dose curve; further: potency means the concentration at half of the fitted maximal effect)
Sequence of Cytochrome P450 1A2 (Homo sapiens) (P05177 whole entry, looked up): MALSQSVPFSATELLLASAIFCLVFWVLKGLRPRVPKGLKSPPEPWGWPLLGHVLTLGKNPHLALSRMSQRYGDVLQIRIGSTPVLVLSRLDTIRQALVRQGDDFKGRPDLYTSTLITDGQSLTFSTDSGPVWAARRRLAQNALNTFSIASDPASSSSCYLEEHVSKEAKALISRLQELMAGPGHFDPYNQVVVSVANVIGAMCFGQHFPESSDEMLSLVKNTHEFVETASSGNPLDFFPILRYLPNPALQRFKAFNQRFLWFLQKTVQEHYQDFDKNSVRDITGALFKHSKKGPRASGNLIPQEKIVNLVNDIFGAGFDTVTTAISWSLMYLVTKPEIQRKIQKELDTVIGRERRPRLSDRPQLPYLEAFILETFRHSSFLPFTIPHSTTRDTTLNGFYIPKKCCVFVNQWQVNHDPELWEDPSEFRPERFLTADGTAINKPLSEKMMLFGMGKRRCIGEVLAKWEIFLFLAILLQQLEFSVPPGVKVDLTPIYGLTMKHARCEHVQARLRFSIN
Procedure, shortened: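 20nM CYP1A2 with 100uM Luciferin-ME (at Km) in 100mM KPO4; compound preincubated 10 min, NADPH regeneration added, 60 min at room temperature. Luciferin quantified by luminescence after detection reagent; normalized to 57 uM furafylline.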

[2] = biological target: Mitogen-activated protein kinase 10 (Mus musculus) (UniProt Q61831); test: JNK3 AlphaScreen Assay (AID 530; active means well fitted curve in either direction with a large enough effect, not every such curve was filed as active;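 further: kinase came from lysate of stimulated human HepG2 cells; signal reports phosphorylation of biotinylated GST-cJun 1-79 at Ser73 with 10 µM ATP; series mostly up to about 57 µM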)
Procedure, shortened: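 Pre-activated (IL-1β/TNFα) JNK3 in HepG2 lysates phosphorylates biotin-GST-cJun(1-79), 10 uM ATP; anti-phospho-cJun(Ser73) AlphaScreen read at room temperature, pH 7.6 Tris buffer. Compounds pre-incubated 15 min as titrations.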

[3] = biological target: 3',5'-cyclic-AMP phosphodiesterase 4B (Homo sapiens) (UniProt Q07343); test: qHTS Assay for Inhibitors of PDE-IV (AID 607)
Sequence of 3',5'-cyclic-AMP phosphodiesterase 4B (Homo sapiens) (Q07343 whole entry, looked up): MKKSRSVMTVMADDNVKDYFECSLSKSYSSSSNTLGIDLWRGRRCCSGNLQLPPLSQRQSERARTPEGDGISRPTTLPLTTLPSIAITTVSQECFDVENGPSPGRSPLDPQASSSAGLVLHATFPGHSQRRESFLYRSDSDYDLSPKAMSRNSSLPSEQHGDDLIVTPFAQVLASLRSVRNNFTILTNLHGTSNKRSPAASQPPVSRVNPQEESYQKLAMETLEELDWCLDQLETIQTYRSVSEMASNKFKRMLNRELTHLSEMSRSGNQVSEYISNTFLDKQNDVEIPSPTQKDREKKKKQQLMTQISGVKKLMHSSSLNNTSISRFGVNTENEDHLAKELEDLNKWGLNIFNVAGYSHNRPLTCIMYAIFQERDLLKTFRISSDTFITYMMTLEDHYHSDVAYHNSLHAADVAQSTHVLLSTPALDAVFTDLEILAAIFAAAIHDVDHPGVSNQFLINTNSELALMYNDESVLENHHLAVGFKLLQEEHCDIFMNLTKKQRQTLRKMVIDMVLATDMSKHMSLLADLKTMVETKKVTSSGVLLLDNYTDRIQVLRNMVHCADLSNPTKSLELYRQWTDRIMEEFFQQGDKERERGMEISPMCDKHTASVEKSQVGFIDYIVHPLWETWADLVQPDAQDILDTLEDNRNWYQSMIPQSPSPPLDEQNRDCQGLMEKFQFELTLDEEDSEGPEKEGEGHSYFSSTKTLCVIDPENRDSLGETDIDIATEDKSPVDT
Procedure, shortened: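 HEK293 ACTOne cells with CNG channel (1000/well), endogenous PDE4; membrane potential dye, compounds up to 22.9 uM final. Fluorescence Ex 535/Em 590; RO 20-1724 (100 uM final) as reference.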

[4] = biological target: Cytochrome P450 3A4 (Homo sapiens) (UniProt P08684); test: qHTS Assay for Activators of Cytochrome P450 3A4 (AID 885; active means well fitted activation curve with a large enough effect; further: nearly all actives have a fitted effect of over 65% in size)
Sequence of Cytochrome P450 3A4 (Homo sapiens) (P08684 whole entry, looked up): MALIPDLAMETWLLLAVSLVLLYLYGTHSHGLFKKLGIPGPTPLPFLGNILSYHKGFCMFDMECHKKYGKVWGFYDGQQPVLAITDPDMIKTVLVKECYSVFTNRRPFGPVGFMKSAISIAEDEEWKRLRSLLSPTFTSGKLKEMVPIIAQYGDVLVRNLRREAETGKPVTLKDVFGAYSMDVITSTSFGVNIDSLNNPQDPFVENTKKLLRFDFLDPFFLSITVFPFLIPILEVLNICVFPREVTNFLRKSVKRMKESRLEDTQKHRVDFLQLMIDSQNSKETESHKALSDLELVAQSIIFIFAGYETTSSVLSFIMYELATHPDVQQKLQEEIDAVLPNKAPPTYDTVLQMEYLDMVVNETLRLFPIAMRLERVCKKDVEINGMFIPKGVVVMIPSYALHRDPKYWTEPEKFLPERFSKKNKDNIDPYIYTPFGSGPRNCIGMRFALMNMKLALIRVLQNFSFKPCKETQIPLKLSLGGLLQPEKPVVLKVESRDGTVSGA
Procedure, shortened: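 Human CYP3A4 (20 nM) with Luciferin-PPXE at 25 uM (its KM) in 200 mM KPO4; 10 min compound preincubation, then NADPH regeneration and 60 min reaction at RT. Luciferin read by luminescence; normalized to 57 uM ketoconazole full inhibition.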

Row | SMILES | Potency [1] | Potency [2] | Potency [3] | Potency [4]
1 | CC1=C(C(=O)OCc2ccccc2)C(c2ccc([N+](=O)[O-])cc2)NC(=O)N1CCCCCC(=O)O (stereo not given) | 15.8 µM (active) | inactive | inactive | inactive
2 | C[C@H](CO)NC(=O)[C@H]1C[C@@H]1[C@H](NP(=O)(c1ccccc1)c1ccccc1)c1ccccc1 | inactive | inactive | inactive | inactive
3 | C[C@@H](C(=O)O)[C@@H]1C[C@@]1(C)[C@@H](NC(=O)OCc1ccccc1)c1ccccc1 | inactive | inactive | inactive | inactive
4 | CC(C)=C1C(=O)C(c2ccccc2)=C2CN3C(=O)N(CCc4ccccc4)C(=O)[C@]3(Cc3ccccc3)[C@H]21 | inactive | inactive | inactive | inactive
5 | C[C@H]1C2=C3C(CC[C@H]4C(OCc5ccc(F)cc5C(F)(F)F)OC[C@](C)([C@@H]34)N(C(=O)OC(C)(C)C)C2)C(CO)C1CO (stereo not given in full) | 15.8 µM (active) | inactive | inactive | inactive
6 | CCC[C@@H]1C[C@@]1(CCC)C(NC(=O)c1cccs1)c1ccc(Cl)cc1 (stereo not given in full) | 10 µM (active) | inactive | inactive | inactive
7 | C[C@H](CO)NC(=O)[C@@H]1C[C@H]1[C@@H](NP(=O)(c1ccccc1)c1ccccc1)c1ccccc1 | inactive | inactive | inactive | inactive
8 | COC(=O)[C@H]1C[C@@H]1[C@H](NC(=O)c1cc(C)on1)c1ccccc1 | 15.8 µM (active) | inactive | inactive | inactive
9 | CC[C@H]1C2=C3C(CC[C@H]4C(OCc5ccc(F)cc5C(F)(F)F)OC[C@](C)([C@@H]34)N(C(=O)OC(C)(C)C)C2)C2COC(=O)OCC21 (stereo not given in full) | inactive | inactive | inactive | inactive
10 | CC1(C)C(=O)C(c2ccccc2)=C2CN3C(=O)N(CCc4ccccc4)C(=O)C3(Cc3ccc(C(F)(F)F)cc3)C=C21 (stereo not given) | inactive | inactive | inactive | inactive
11 | C[C@@]1(C(NC(=O)c2cccs2)c2ccc(-c3ccccc3)cc2)C[C@H]1C1CCCCC1 (stereo not given in full) | inactive | inactive | inactive | inactive
12 | CCCCCC1=C2CNC(C)(C(=O)OC)C=C2C(C)C1=O (stereo not given) | 25.1 µM (active) | inactive | inactive | inactive
13 | COC(=O)C1(Cc2ccccc2)C=C2C(=C(C)C(=O)C2C)CN1 (stereo not given) | 10 µM (active) | inactive | inactive | inactive
14 | CCCC/C=C/C(NC(=O)c1ccco1)c1ccccc1 (stereo not given) | 5.01 µM (active) | inactive | inactive | inactive
15 | CNC(=O)[C@H](C)[C@H]1C[C@]1(C)[C@H](NC(=O)OCc1ccccc1)c1ccccc1 | 20 µM (active) | inactive | inactive | inactive

From PubChem BioAssay (NCATS)
